Reference: PubChem BioAssay (NCATS)
Values joined by “and” are separate entries in the source; they are usually repeats but may differ in a detail not shown here. Identical values can stand only once. Results filed as inconclusive are left out. A call without a number means that no potency is given here. Where a structure was tested more than once in an assay, its records may differ in their call. Active and inactive are the calls of the source. Calls come from the whole dose curve; as a rule, active = well fitted curve in the direction sought with a large enough effect; inconclusive = small, poorly fitted or top-dose-only effect, or another doubt; inactive = no such curve, though single readings can be large; an effect the other way counts as inactive or inconclusive. Non-standard residues stand in square brackets, D forms with d. Residues, ends and D or L forms follow the SMILES beside them. *: point of attachment. Sta = CC(C)C[C@H](N)[C@@H](O)CC(=O)O; Isovaleryl = CC(C)CC(=O)*

Key:
[1] = target: Glutathione peroxidase 1 (Homo sapiens) (UniProt P07203); assay: Primary qHTS Assay for Inhibitors of Recombinant Selenoprotein Glutathione Peroxidase 1 (GPX1) (AID 1845191); note: nearly all actives have a fitted effect of over 65% in size
Chain of Glutathione peroxidase 1 (Homo sapiens) (P07203 whole entry, looked up): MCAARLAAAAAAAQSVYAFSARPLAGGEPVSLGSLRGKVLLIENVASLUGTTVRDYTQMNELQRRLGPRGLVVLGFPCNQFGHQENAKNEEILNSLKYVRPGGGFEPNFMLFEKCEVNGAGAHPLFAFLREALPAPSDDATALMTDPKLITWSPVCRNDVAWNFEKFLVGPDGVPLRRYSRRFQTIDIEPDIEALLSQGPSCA
Outline: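 NADPH consumption tracked by fluorescence at 340/450 nm between t=0 and t=15 min, room temperature. Final mix: 10 nM GPX1, 100 nM glutathione reductase, 1 mM GSH, 0.5 mM NADPH, 0.5 mM cumene hydroperoxide, 0.01% BSA; 30 min compound–enzyme preincubation.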

[2] = target: Phospholipid hydroperoxide glutathione peroxidase GPX4 (Homo sapiens) (UniProt P36969); assay: Primary qHTS Assay for Inhibitors of Recombinant Selenoprotein Glutathione Peroxidase 4 (GPX4) (AID 1845192); note: nearly all actives have a fitted effect of over 65% in size; note: potency is the fitted concentration of half-maximal effect
Chain of Phospholipid hydroperoxide glutathione peroxidase GPX4 (Homo sapiens) (P36969 whole entry, looked up): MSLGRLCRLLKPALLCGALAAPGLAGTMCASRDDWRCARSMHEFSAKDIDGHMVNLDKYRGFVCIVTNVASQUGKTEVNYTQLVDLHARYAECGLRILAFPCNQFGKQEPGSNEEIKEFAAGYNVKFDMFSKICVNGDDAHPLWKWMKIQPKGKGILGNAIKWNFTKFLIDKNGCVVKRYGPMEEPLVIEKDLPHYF
Outline: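 NADPH consumption followed by fluorescence at 340/450 nm, t=0 and after 15 min at room temperature. Reaction started with cumene hydroperoxide (0.5 mM final) after 30 min compound–GPX4 preincubation; final 200 nM GPX4, 100 nM GR, 1 mM GSH, 0.5 mM NADPH.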

[3] = Primary fluorescence-based thiol-reactive (MSTI) qHTS assay for identification of artifact compounds. (AID 1845221); note: nearly all actives have a fitted effect of over 65% in size; note: potency is the fitted concentration of half-maximal effect
Outline: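 A multi-concentration qHTS design tested compounds against 4 uM MSTI, pH 7.4 phosphate-buffered saline. Plates were protected from light for 1 h at room temperature before imaging fluorescence.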

[4] = test system: Nanoluciferase (engineered Oplophorus gracilirostris luciferase); assay: Primary Nanoluciferase (NLuc) qHTS assay for identification of artifact compounds. (AID 1845222); note: series mostly up to about 54 µM
Outline: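 Compounds are pinned into diluted (1:55) conditioned medium of NLuc-expressing S16 cells and held 15 min at room temperature protected from light. Nano-Glo substrate follows, and luminescence is read 5 min later.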

[5] = Primary redox qHTS assay for identification of artifact compounds. (AID 1845223)
Outline: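 Redox-cycling detection via DTT (250 uM final) oxidation coupled to Amplex Red (25 uM)/HRP (250 mU/mL) in HBSS. 15 min preincubation plus 30 min after DTT, room temperature. Ex/Em 525/598 nm; 4-parameter Hill fit against DMSO and 10 uM DA3003.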

[6] = Quantitative High-Throughput drug screen in 47 multiple myeloma cell lines against the NCATS MIPE library collection: FR4_PLB cell viability assay (AID 1918924; note: nearly all actives have a fitted effect of over 35% in size; note: potency is the fitted concentration of half-maximal effect)
Outline: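 Myeloma cells (500 per well) were exposed to MIPE 4.0 compounds by pin transfer and incubated 48 hours at 37C, 5% CO2. Viability was read as ATP by CellTiter-Glo luminescence, normalised to DMSO (100%) and media-only (0%) wells.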

[7] = Quantitative High-Throughput drug screen in 47 multiple myeloma cell lines against the NCATS MIPE library collection: EJM_DSMZ cell viability assay (AID 1918926; note: nearly all actives have a fitted effect of over 30% in size; note: potency is the fitted concentration of half-maximal effect)
Outline: (§1)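 Approved and investigational drugs from MIPE 4.0 were added by pin tool to 500 cells per well. After 48 hours at 37C, ATP-based CellTiter-Glo luminescence indicated remaining viability.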

[8] = Quantitative High-Throughput drug screen in 47 multiple myeloma cell lines against the NCATS MIPE library collection: AMO1_DSMZ cell viability assay (AID 1918927; note: nearly all actives have a fitted effect of over 30% in size; note: potency is the fitted concentration of half-maximal effect)
Outline: as §1

[9] = Quantitative High-Throughput drug screen in 47 multiple myeloma cell lines against the NCATS MIPE library collection: Delta47_JCRB cell viability assay (AID 1918925; note: nearly all actives have a fitted effect of over 45% in size; note: potency is the fitted concentration of half-maximal effect)
Outline: as §1

Compound | Potency [1] | Potency [2] | Potency [3] | outcome [4] | outcome [5] | Potency [6] | Potency [7] | Potency [8] | Potency [9]
CC(=O)O[C@H]1C(=O)[C@@]2(C)C([C@H](OC(=O)c3ccccc3)[C@]3(O)C[C@H](OC(=O)[C@H](O)[C@@H](NC(=O)c4ccccc4)c4ccccc4)C(C)=C1C3(C)C)[C@]1(OC(C)=O)CO[C@@H]1C[C@@H]2O (stereo not given in full) | inactive | inactive | inactive | inactive | inactive | inactive | inactive |  | 
COc1ccc2cc([C@H](C)C(=O)O)ccc2c1 | inactive | inactive |  |  | inactive | inactive |  | inactive | 
COc1ccc(C2(C#N)CCC(C(=O)O)CC2)cc1OC1CCCC1 (stereo not given) | inactive | inactive | inactive | inactive | inactive | inactive |  | inactive | 
N[C@@H](Cc1cc(I)c(Oc2cc(I)c(O)c(I)c2)c(I)c1)C(=O)O | inactive | inactive | 0.736 µM (active) | inactive | inactive | inactive |  | inactive | 
OC(CN1CCN(c2cccc(Cl)c2)CC1)C(c1ccccc1)c1ccccc1 (stereo not given) | inactive | inactive | inactive | inactive | inactive | inactive | inactive |  | 
Cc1ccc(Nc2nccc(N(C)c3ccc4c(C)n(C)nc4c3)n2)cc1S(N)(=O)=O | inactive | inactive | inactive | inactive | inactive | 20.9 µM (active) |  | 10.5 µM (active) | 16.6 µM (active)
O=C(OC1C[C@H]2CC[C@@H](C1)[N+]21CCCC1)C(O)(c1ccccc1)c1ccccc1 (stereo not given in full) | inactive | inactive | inactive | inactive | inactive | inactive | inactive | inactive | 
O=C(O)c1cccc(-c2noc(-c3ccccc3F)n2)c1 | inactive | inactive | inactive |  | inactive | inactive | inactive | inactive | inactive
Cc1ccc(C)c(OCCCC(C)(C)C(=O)O)c1 | inactive | inactive |  |  |  | inactive |  |  | 16.6 µM (active)
Cc1ccc(NC(=O)c2ccc(CN3CCN(C)CC3)cc2)cc1Nc1nccc(-c2cccnc2)n1 | inactive | inactive | inactive | inactive | inactive |  |  |  | 20.9 µM (active)
O=C(O)CCNC(=O)c1ccc(N=Nc2ccc(O)c(C(=O)O)c2)cc1 | inactive | inactive |  |  |  | inactive |  |  | inactive
C=C(c1ccc(C(=O)O)cc1)c1cc2c(cc1C)C(C)(C)CCC2(C)C | inactive | 6.31 µM (active) and inactive and 8.06 µM (active) |  | inactive | inactive |  | inactive |  | 
Cc1nc(Nc2ncc(C(=O)Nc3c(C)cccc3Cl)s2)cc(N2CCN(CCO)CC2)n1 | inactive | inactive | inactive | inactive | inactive |  |  | 2.64 µM (active) | 
CN(c1nccc(=O)[nH]1)C1CCN(c2nc3ccccc3n2Cc2ccc(F)cc2)CC1 | inactive | inactive | inactive | inactive |  | inactive |  | inactive | 4.69 µM (active)
COc1cc2c(N3CCN(C(=O)Nc4ccc(OC(C)C)cc4)CC3)ncnc2cc1OCCCN1CCCCC1 | inactive | inactive | inactive | inactive | inactive |  |  | inactive | 8.33 µM (active)
CC(C)[N+]1(C)[C@@H]2CC[C@H]1CC(OC(=O)C(CO)c1ccccc1)C2 (stereo not given in full) | inactive | inactive |  |  |  | inactive |  |  | inactive
Clc1ccc(C(Cn2ccnc2)OCc2c(Cl)cccc2Cl)c(Cl)c1 (stereo not given) | inactive | inactive | inactive | inactive | inactive |  |  | 20.9 µM (active) | 
COc1cc(C(C)=O)ccc1OCCCN1CCC(c2noc3cc(F)ccc23)CC1 | inactive | inactive |  |  |  |  |  |  | 
CN(C)CCc1c[nH]c2ccc(Cn3cncn3)cc12 | inactive | inactive |  |  |  | inactive | inactive |  | inactive
CC(C)CC(=O)N[C@H](C(=O)N[C@H](C(=O)N[C@@H](CC(C)C)[C@@H](O)CC(=O)N[C@@H](C)C(=O)N[C@@H](CC(C)C)[C@@H](O)CC(=O)O)C(C)C)C(C)C (Isovaleryl-VV[Sta]A[Sta]-OH) | inactive | inactive |  |  |  | inactive |  |  | 
COc1c(O)cc2c(c1O)[C@@H]1O[C@H](CO)[C@@H](O)[C@H](O)[C@H]1OC2=O | inactive | inactive | 11.7 µM (active) | inactive | inactive | inactive | inactive | inactive | 
CCOc1cc(CC(=O)N[C@@H](CC(C)C)c2ccccc2N2CCCCC2)ccc1C(=O)O | inactive | inactive |  |  |  | inactive |  |  | 
CCC1=C(C)CN(C(=O)NCCc2ccc(S(=O)(=O)NC(=O)NC3CCC(C)CC3)cc2)C1=O (stereo not given) | inactive | inactive | inactive | inactive | inactive | inactive |  | inactive | inactive
CCCCC(CC)COC(=O)C(C#N)=C(c1ccccc1)c1ccccc1 (stereo not given) | inactive | inactive |  |  |  | inactive | inactive | inactive | 
CC1=C(C)C(=O)C(C(CCCCCC(=O)O)c2ccccc2)=C(C)C1=O (stereo not given) | inactive | 11.2 µM (active) |  |  |  | inactive | inactive |  | 
Cc1cc(C2CCCCC2)n(O)c(=O)c1 | inactive | inactive |  |  |  | 6.62 µM (active) | 16.6 µM (active) | 7.43 µM (active) | 6.62 µM (active)
O=C1CCc2ccc(OCCCCN3CCN(c4cccc(Cl)c4Cl)CC3)cc2N1 | inactive | inactive |  |  |  | inactive |  | inactive | 23.5 µM (active)
